From PubChem BioAssay come the findings set out here.

The nature of assay [1]: yeast TOR pathway RPL19A-GFP modulators, primary screen, cell-based, S. cerevisiae, multiplex flow cytometry (AID 1862; in the data active means percent of DMSO control GFP below about 86%;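 further: lower values mimic rapamycin by blocking the RPL19A rise seen in DMSO cells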). As to conditions: S. cerevisiae RPL19A-GFP strain, flow cytometry fluorescence, 3 h; at 10 µM; stronger effect = lower value.
The nature of assay [2]: modulators of MEP2-GFP levels in yeast, primary screen, S. cerevisiae, multiplex flow cytometry (AID 1867).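 Further: median GFP channel fluorescence of barcode-gated MEP2-GFP cells measured by flow cytometry.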 As to conditions: S. cerevisiae MEP2-GFP strain, 3 h, at 10 µM, stronger effect = higher value, 100% means same as DMSO wells.
A short description of assay [3]: modulators of CIT2-GFP expression in yeast, primary screen, S. cerevisiae, GFP fusion, multiplex flow cytometry (AID 1870;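 active means percent response above a set limit, the screen-wide mean plus 3 SD, cut at about 130% in these data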;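 further: barcoded CIT2-GFP strain pooled with four other GFP strains with rapamycin as positive control; median GFP fluorescence per well over plate mean of DMSO wells so 100% = DMSO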). As to conditions: 3 h, at 10 µM, stronger effect = higher value.
Assay [4] can be described thus: modulators of LAP4-GFP expression in yeast, primary screen, S. cerevisiae, multiplex flow cytometry (AID 1873;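 active means GFP signal, as percent of the solvent control, above the screen mean plus 3 SD, about 149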). Conditions: 3 h, at 10 µM, stronger effect = higher value.
The nature of assay [5]: modulators of AGP1-GFP expression in yeast TOR pathway, primary screen, cell-based, multiplex flow cytometry, S. cerevisiae (AID 1887;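 active means GFP signal above the screen-wide mean plus 3 SD, that is over about 124.5% of the solvent control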;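 further: AGP1-GFP fusion strain of S. cerevisiae within a five-strain barcoded multiplex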). Conditions: 3 h, at 10 µM, stronger effect = higher value.
Assay [6] can be described thus: inhibitors of CD8+ T cell-vesicle binding, pilot screen, LFA-1/ICAM-1 modulator project, MLPCN validation set, flow cytometry (AID 2523;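 active means response below a set limit, under 55% cells CD8-positive and vesicle-bound, and CD8 cells' 90th-percentile brightness under 279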;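 on vesicle binding response: mean PE anti-B7-1 fluorescence of CD8+ cells relative to row control; 100% = QL9-loaded vesicles with DMSO vehicle in the same plate row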). As to conditions: 2C mouse CD8+ T cells, at 7 µM, stronger effect = lower value; double positive events: measured here: CD8+/vesicle+ event percentage.
Assay [7] concerns the target Integrin beta-1 (Homo sapiens) + Integrin alpha-4 (Homo sapiens) (UniProt P13612+P05556). As to the kind of experiment: inhibition of HUTS-21 binding to VLA-4, pilot screen, VLA-4 allosteric modulator project, U937 cells, HUTS-21 mAb, flow cytometry, validation set (AID 2674;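 active means inhibition above 50%, about 3 SD of the validation set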;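 further: antibody binding induced by the VLA-4 ligand LDV present at three times its Kd; 0% = LDV ligand with antibody and no compound and 100% = antibody without LDV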). As to conditions: HUTS-21 LIBS mAb binding, at 6.7 µM, stronger effect = higher value, binding induced by LDV ligand.

Assay [8] is described as follows: superoxide lowering in aged yeast cells, pilot screen, validation compound set (AID 2706;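 active means superoxide response below 65% of plate, a cut near 3 SD across the whole screen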;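 further: yeast exposed to compound for one week at 30 degrees C before staining; 100% = mean of all compound wells on the same plate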). As to conditions: S. cerevisiae aging, superoxide DHE fluorescence; at 10 µM; stronger effect = lower value.
In assay [9] the target is Beta-adrenergic receptor kinase 1 (Homo sapiens) (UniProt P25098). As to the kind of experiment: GRK2 binders displacing RNA aptamer, biochemical, validation, human GRK2, bead flow cytometry (AID 488806;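 active means aptamer binding inhibition above 30%, about 3 SD of noise from non-fluorescent compounds; inactive means inhibition at or below 30%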). Conditions: bead-bound GRK2, FAM-aptamer displacement, at 10 µM, stronger effect = higher value.
In assay [10] the target is Beta-2 adrenergic receptor (Homo sapiens) (UniProt P07550). Kind of assay: beta2AR agonists driving receptor internalization, pilot screen, cell-based, FAP fluorogen, flow cytometry, validation set (AID 504459;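 active means percent response above 42, roughly 3 SD of non-fluorescent test compounds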;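 further: agonist-driven loss of surface beta2AR via internalization measured by FAP dye flow cytometry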). As to conditions: Am2.2-beta2AR cells, FAP surface receptor flow cytometry; at 10 µM; stronger effect = higher value.
The target of assay [11] is AP-2 complex subunit beta (Homo sapiens) (UniProt P63010). Kind of assay: inhibitors of arrestin peptide binding to AP2, pilot screen, biochemical, validation set, GST-AP2 beads, flow cytometry (AID 504541;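 active means inhibition above 54%, about 3 SD of non-fluorescent compounds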;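 further: AP2 carries R879A mutation and is captured from E. coli lysate; bead-bound FITC arrestin peptide fluorescence measuring arrestin peptide binding to AP2; 0% = DMSO wells and 100% = excess unlabeled arrestin peptide control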). Conditions: FITC arrestin peptide, at 10 µM, stronger effect = higher value, AP2 beta2 appendage fragment, R879A mutant.
The nature of assay [12]: yeast V-ATPase proton transport modulators, S. cerevisiae, pHLuorin, HTS validation (AID 504600; in the data active means response above about 15%;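 further: plate controls were DMSO for no effect and reference compound for full effect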). As to conditions: S. cerevisiae pHLuorin cytosolic pH, at 10 µM, stronger effect = higher value.
In assay [13] the test system is anti-desmoglein-3 scFv antibody binding to human DSG3. Kind of assay: inhibitors of anti-DSG3 scFv binding to DSG3, pilot screen, biochemical, validation compound set, bead-based, flow cytometry (AID 588368;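 active means binding below the plate cutoff, the plate median minus 3 SD, with a reading above zero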;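 further: signal is the median channel fluorescence of bead-bound GFP antibody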). As to conditions: Protein G beads, DSG3-Fc, scFv-GFP binding, at 10 µM, stronger effect = lower value.
Assay [14] is described as follows: inhibitors of fungal efflux pumps CDR1, CDR2, MDR1, pilot screen, validation compound set, multiplex, phenotypic (AID 588506;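 active means efflux inhibition above 0.42, the validation set average plus 4 SD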;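 further: Nile Red retained in cells so higher fluorescence means more efflux inhibition; 0 = negative control wells and 1 = enniatin B 25 µM full block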). As to conditions: S. cerevisiae pump-expressing triplex, Nile Red efflux flow cytometry; at 10 µM; stronger effect = higher value; the pumps come from Candida albicans.
Assay [15] has as its target ATP-binding cassette sub-family B member 6 (Homo sapiens) (UniProt Q9NP58). As to the kind of experiment: ABCB6 transporter inhibitors, pilot screen, K562-ABCB6 cells, flow cytometry, validation set (AID 588550;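 active means inhibition above the screen-wide mean plus 3 SD, about 51%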;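 further: 0% = DMSO wells and 100% = benzethonium chloride 70 µM positive control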). Conditions: K562-ABCB6 porphyrin accumulation, 1 h, at 10 µM, stronger effect = higher value.
Assay [16] can be described thus: promoters of myeloid differentiation in arrested cells, primary screen, cell-based, GFP/MAC1 double positive, flow cytometry, validation set (AID 588685;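 active means differentiation response of at least 50%, scaled between solvent and reference control, from cells with both markers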;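 further: compound exposure lasts four days before antibody staining and flow analysis; 0% = DMSO wells and 100% = 5 µM fulvestrant positive control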). As to conditions: ER-HoxA9 marrow cells, stronger effect = higher value, normalized: vehicle 0, fulvestrant 100.

Each structure is given as a SMILES string. Several values for one entry are separate records, joined by “and”; a condition that tells them apart may be missing. Identical values can stand only once. Results filed as inconclusive are left out. Activity calls are given as the source filed them.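 How the source made its calls, unless noted: active means GFP response, as percent of the DMSO control, above the screen-wide mean plus 3 SD, about 139; inconclusive means no response measured because the compound's own fluorescence interfered; inactive means the rest.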

Chain of Beta-adrenergic receptor kinase 1 (Homo sapiens) (P25098 whole entry, looked up): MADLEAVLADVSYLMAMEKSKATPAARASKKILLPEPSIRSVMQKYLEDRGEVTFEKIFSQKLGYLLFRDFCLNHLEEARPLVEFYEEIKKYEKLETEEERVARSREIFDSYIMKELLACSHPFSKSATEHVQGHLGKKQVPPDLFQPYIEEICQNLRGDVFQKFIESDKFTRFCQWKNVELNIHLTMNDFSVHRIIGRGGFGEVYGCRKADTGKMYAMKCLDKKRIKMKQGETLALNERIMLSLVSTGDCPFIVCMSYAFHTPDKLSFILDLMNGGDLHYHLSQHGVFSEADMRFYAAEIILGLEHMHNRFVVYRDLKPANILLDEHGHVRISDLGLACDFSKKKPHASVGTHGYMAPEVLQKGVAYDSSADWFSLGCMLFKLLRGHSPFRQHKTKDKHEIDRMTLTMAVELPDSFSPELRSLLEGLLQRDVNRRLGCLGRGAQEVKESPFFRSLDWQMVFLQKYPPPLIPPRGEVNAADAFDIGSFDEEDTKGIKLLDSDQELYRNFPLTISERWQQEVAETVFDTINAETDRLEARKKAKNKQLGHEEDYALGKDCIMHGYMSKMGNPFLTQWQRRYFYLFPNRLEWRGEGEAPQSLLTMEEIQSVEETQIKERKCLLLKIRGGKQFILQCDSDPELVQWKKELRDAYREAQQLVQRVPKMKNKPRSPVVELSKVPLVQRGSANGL
Chain of AP-2 complex subunit beta (Homo sapiens) (P63010 whole entry, looked up, the tested form may be a part, one chain of several): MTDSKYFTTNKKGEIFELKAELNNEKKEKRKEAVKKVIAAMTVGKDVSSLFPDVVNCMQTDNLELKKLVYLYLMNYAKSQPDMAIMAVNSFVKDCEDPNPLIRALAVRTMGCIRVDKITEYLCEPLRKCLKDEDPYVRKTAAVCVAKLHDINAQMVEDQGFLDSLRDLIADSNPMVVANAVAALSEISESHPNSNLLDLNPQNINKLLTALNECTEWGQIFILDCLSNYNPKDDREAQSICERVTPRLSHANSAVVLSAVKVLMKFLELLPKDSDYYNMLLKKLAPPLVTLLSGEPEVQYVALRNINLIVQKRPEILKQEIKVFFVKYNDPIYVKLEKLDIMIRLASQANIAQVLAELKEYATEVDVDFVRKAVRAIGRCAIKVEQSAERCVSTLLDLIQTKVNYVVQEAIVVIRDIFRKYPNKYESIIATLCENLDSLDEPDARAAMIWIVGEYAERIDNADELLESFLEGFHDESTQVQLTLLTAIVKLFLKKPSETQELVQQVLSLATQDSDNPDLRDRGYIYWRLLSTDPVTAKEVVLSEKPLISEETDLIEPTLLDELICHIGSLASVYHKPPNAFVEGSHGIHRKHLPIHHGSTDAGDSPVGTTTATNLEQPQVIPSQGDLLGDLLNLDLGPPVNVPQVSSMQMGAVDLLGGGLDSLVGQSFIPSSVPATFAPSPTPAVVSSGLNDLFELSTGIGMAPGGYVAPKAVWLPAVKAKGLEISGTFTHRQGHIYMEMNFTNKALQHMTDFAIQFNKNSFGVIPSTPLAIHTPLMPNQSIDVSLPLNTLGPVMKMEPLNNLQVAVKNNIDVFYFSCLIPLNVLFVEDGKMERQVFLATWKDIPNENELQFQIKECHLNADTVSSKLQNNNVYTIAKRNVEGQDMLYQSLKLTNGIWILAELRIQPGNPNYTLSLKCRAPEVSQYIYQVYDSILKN
Chain of Integrin beta-1 (Homo sapiens) + Integrin alpha-4 (Homo sapiens) (P05556 whole entry, looked up): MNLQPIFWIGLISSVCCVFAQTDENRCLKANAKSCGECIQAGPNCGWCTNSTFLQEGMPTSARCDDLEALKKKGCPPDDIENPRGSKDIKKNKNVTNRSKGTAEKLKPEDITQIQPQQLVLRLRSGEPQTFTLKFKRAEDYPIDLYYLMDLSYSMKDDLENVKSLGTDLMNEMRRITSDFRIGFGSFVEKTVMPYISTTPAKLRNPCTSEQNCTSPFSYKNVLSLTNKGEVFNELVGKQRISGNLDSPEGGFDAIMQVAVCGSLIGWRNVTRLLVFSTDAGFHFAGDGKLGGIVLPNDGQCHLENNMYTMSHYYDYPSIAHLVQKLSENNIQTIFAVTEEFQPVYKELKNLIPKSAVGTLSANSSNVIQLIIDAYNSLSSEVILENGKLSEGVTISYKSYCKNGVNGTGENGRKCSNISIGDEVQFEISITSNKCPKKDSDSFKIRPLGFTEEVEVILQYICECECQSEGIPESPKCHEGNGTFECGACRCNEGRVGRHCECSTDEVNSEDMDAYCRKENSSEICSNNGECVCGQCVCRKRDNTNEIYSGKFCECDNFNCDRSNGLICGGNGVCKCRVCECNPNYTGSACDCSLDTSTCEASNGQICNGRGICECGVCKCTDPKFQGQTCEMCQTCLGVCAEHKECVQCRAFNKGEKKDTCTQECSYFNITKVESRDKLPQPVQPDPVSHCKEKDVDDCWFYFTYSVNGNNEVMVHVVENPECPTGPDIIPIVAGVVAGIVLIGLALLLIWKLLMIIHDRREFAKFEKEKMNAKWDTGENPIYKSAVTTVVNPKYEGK
Chain of Integrin beta-1 (Homo sapiens) + Integrin alpha-4 (Homo sapiens) (P13612 whole entry, looked up): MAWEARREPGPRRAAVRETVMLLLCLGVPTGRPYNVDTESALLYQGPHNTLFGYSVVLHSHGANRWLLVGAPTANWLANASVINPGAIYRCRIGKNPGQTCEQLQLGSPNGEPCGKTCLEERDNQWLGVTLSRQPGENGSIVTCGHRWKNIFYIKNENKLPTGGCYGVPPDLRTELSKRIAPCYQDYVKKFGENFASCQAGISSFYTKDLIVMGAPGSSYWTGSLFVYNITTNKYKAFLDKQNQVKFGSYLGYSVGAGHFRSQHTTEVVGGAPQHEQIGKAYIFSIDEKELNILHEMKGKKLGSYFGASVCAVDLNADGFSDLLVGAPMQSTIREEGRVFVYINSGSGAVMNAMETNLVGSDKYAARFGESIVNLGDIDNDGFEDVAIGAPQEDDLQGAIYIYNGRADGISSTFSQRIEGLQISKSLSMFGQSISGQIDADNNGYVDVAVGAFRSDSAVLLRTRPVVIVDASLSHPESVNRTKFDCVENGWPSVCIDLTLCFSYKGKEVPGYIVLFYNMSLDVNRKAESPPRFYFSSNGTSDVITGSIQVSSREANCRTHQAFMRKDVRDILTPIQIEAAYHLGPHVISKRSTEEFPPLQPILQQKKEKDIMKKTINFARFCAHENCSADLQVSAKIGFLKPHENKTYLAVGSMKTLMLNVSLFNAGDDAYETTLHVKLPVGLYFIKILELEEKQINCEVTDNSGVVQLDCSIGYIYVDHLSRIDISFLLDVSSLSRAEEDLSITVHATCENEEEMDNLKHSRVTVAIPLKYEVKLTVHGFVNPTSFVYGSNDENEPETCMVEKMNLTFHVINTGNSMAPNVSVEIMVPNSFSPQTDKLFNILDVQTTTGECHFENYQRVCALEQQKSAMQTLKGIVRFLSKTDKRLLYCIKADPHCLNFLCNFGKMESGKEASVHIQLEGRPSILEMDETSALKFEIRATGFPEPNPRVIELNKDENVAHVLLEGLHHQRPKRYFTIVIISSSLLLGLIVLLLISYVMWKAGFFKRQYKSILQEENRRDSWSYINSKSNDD
Chain of Beta-2 adrenergic receptor (Homo sapiens) (P07550 whole entry, looked up): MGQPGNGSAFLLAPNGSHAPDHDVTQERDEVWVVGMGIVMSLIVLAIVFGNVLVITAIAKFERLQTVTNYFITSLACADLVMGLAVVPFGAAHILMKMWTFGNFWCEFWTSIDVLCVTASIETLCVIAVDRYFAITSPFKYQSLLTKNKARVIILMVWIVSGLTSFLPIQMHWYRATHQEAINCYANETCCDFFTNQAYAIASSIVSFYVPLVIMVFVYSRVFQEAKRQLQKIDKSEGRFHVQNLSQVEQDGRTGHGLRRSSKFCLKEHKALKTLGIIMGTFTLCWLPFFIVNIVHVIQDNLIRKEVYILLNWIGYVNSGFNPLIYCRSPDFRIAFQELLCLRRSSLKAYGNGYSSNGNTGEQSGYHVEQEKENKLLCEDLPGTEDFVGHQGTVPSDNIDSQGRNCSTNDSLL
Chain of ATP-binding cassette sub-family B member 6 (Homo sapiens) (Q9NP58 whole entry, looked up): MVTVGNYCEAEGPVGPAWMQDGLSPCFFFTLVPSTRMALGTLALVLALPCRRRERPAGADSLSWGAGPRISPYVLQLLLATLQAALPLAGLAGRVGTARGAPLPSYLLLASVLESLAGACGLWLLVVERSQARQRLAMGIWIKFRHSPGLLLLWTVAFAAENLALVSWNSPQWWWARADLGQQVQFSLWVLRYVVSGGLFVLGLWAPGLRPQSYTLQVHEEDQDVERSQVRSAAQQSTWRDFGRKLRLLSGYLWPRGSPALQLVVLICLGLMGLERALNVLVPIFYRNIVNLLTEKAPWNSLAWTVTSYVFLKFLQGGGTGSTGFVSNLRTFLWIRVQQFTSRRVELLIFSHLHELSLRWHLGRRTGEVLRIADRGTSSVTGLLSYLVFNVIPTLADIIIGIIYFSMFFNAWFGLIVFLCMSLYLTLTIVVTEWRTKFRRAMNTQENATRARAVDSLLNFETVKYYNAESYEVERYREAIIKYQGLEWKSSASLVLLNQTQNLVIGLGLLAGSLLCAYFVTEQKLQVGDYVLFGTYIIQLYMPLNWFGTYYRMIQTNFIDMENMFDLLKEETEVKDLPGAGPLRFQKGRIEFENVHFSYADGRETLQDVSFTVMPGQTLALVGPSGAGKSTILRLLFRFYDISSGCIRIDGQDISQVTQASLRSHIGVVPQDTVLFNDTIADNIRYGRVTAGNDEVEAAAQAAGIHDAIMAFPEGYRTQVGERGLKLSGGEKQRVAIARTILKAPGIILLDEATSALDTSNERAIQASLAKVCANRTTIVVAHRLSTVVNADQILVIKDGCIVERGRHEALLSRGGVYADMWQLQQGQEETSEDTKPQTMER

With `CCNC(=S)N1CCN(CCN2C(=O)c3cccc4cccc(c34)C2=O)CC1`, in [1], the percent of DMSO control GFP was 103% (inactive). The results for the GFP response vs DMSO in assay [2] and in assay [4] were 97.7% (inactive) and 95.9% (inactive), respectively. The percent response of DMSO control in assay [3] is 106% (inactive). Besides, the GFP response, % of DMSO in assay [5] was 107% (inactive). In assay [6], this compound showed a double positive events of 63.5%. In assay [6], the vesicle binding response is 143% (inactive). The inhibition was -26.6% (inactive) in assay [7], -15.4% (inactive) in assay [11] and -13% (inactive) in assay [15]. For the same compound, in [8], the superoxide response (% of plate) was 96.9% (inactive). Also, in assay [9], the aptamer binding inhibition is 0% (inactive). The response in assay [10] was -20.5% (inactive); in assay [12], 1.54% (inactive). Further, in assay [13], the binding (% of control) is 104% (inactive). The efflux inhibition (fraction of control) in assay [14] was -0.195 (inactive). Moreover, the differentiation response in assay [16] is -8.96% (inactive).

As for `CN(C)C(=O)Oc1cccc([N+](C)(C)C)c1`, the percent of DMSO control GFP in assay [1] is 95.7% (inactive) and 98.8% (inactive). Moreover, the GFP response vs DMSO is 104% (inactive) and 109% (inactive) in assay [2]; 115% (inactive) and 112% (inactive) in [4]. Further, in [3], the percent response of DMSO control was 100% (inactive) and 91% (inactive). Besides, the GFP response, % of DMSO in [5] was 110% (inactive) and 105% (inactive). Further, the double positive events in assay [6] is 55.5% and 63.8%. Moreover, in assay [6], the vesicle binding response was 158% (inactive) and 4880% (inactive). Moreover, the inhibition in assay [7] was -2.82% (inactive) and 3.67% (inactive); in assay [11], -12.1% (inactive) and 15% (inactive); in assay [15], 2% (inactive) and 4% (inactive). In assay [8], the superoxide response (% of plate) is 93.6% (inactive) and 108% (inactive). Besides, in [9], the aptamer binding inhibition is -3% (inactive) and 4% (inactive). Moreover, the response in assay [10] is -26.2% (inactive) and -0.74% (inactive); in [12], 0% (inactive) and -1.87% (inactive). The binding (% of control) in assay [13] is 106% (inactive) and 97.8% (inactive). Moreover, the efflux inhibition (fraction of control) in [14] was 0 (inactive) and -0.13 (inactive). Besides, in assay [16], the differentiation response was -0.06% (inactive) and -15.2% (inactive).

Take `CCCCC(=O)O[C@H]1CC[C@H]2[C@@H]3CCc4cc(O)ccc4[C@H]3CC[C@]12C`: in [1], the percent of DMSO control GFP was 100% (inactive). Moreover, the results for the GFP response vs DMSO in assay [2] and in assay [4] were 105% (inactive) and 125% (inactive), respectively. For the same compound, in assay [3], the percent response of DMSO control was 109% (inactive). Further, the GFP response, % of DMSO in assay [5] was 116% (inactive). In assay [6], this compound displayed a double positive events of 62.5%. In assay [6], the vesicle binding response was 210% (inactive). For the same compound, the inhibition in assay [7] was 29.5% (inactive); in assay [11] it was 30.7% (inactive); in assay [15], -1% (inactive). Moreover, the superoxide response (% of plate) in assay [8] was 93.8% (inactive). In addition, in assay [9], the aptamer binding inhibition is -4% (inactive). For the same compound, the response in assay [10] is 52.1% (active); in assay [12] it was -0.48% (inactive). The binding (% of control) in assay [13] was 106% (inactive). Besides, the efflux inhibition (fraction of control) in assay [14] was -0.17 (inactive). Further, in [16], the differentiation response is -6.96% (inactive).

For the compound `Cc1nc(NC(CC(C)C)C(=O)O)c2nc(C)oc2n1` (stereo not drawn), the percent of DMSO control GFP in assay [1] is 97.4% (inactive). Further, the figures for the GFP response vs DMSO in [2] and in assay [4] were 111% (inactive) and 120% (inactive), respectively. In addition, the percent response of DMSO control in assay [3] is 90.1% (inactive). Further, the GFP response, % of DMSO in assay [5] was 101% (inactive). In assay [6], this compound yielded a double positive events of 57.6%. For the same compound, in assay [6], the vesicle binding response was 121% (inactive). Also, the inhibition in assay [7] is -5.89% (inactive); in assay [11], 4.51% (inactive); in assay [15], 6% (inactive). The superoxide response (% of plate) in assay [8] is 95.4% (inactive). Moreover, the aptamer binding inhibition in [9] was 7% (inactive). Further, the response in assay [10] was 3.8% (inactive); in assay [12], 3.4% (inactive). Besides, the binding (% of control) in assay [13] was 102% (inactive). In addition, the efflux inhibition (fraction of control) in assay [14] was -0.13 (inactive). The differentiation response in assay [16] is -28% (inactive).
